This is part of a sample that, as a whole, favours compounds with a hit. Of some 83,000 tested, about 20% had one in any assay.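 Growth was measured after 48 h exposure to one concentration of compound in 96-well plates. Values under 10 count as active.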 Activity calls are given as the source filed them.
What was measured:
Test in all cases: NCI-60 one-dose screen, 48 h (100 = growth as untreated, 0 = no growth, -100 = all killed)
Conditions in all cases: 10 µM
[1] = system: NCI-H23 lung
[2] = system: NCI-H226 lung
[3] = system: NCI-H322M lung
[4] = system: HOP-62 NSCLC
[5] = system: NCI-H460 lung
[6] = system: HOP-92 NSCLC
[7] = system: NCI-H522 lung
[8] = system: A549/ATCC NSCLC
[9] = system: 786-0 renal
[10] = system: COLO 205 colon
[11] = system: DU-145 prostate
[12] = system: K-562 leukemia
[13] = system: MDA-MB-231 breast
[14] = system: RXF 393 renal
[15] = system: SF-268 CNS
[16] = system: SF-295 CNS
[17] = system: SF-539 CNS
[18] = system: UACC-257 melanoma
[19] = system: M14 melanoma
[20] = system: MALME-3M melanoma

Measured: growth

CC[C@@]1(C(N)=O)CC2C=CC1C2 (stereo partly specified)
inactive: [1] 110% | [2] 102% | [3] 142% | [4] 111% | [5] 122% | [6] 97.2% | [7] 101% | [8] 107% | [9] 98.9% | [10] 114% | [11] 113% | [12] 92.6% | [13] 109% | [14] 112% | [15] 119% | [16] 110% | [17] 111% | [18] 118% | [19] 102%

Oc1ccc(/C=N\Nc2ccccn2)c(O)c1
active: [1] 1.98% | [3] -5.61% | [4] 2.96% | [5] 3.15% | [9] -13.2% | [16] -4.28% | [17] -0.82% | [19] -36.2%
inactive: [2] 41.7% | [6] 38.1% | [7] 23.7% | [8] 26.6% | [10] 69.1% | [11] 11.1% | [12] 24.3% | [13] 37.8% | [14] 28.5% | [15] 16.4% | [18] 30.3%

CC1(C)CC(OCCCC[P+](c2ccccc2)(c2ccccc2)c2ccccc2)CC(C)(C)N1O
inactive: [2] 12.7% | [4] 13.3% | [17] 12%
active: [1] 4.57% | [3] 9.8% | [5] 2.69% | [6] -41.4% | [7] -14.3% | [8] 6.09% | [9] -12.4% | [10] -55.3% | [11] 5.39% | [12] -53.4% | [13] -25.7% | [14] -38.1% | [15] 3.46% | [16] -56% | [18] -40.6% | [19] 8.8%

C/C(=N\NC(N)=S)C(C)(C)O
inactive: [1] 93.6% | [2] 89.2% | [3] 104% | [4] 104% | [5] 104% | [6] 88.1% | [7] 109% | [8] 83.4% | [9] 96.3% | [10] 119% | [11] 93.2% | [12] 37.1% | [13] 77.8% | [14] 96.2% | [15] 95.9% | [16] 79.5% | [17] 102% | [18] 32.6% | [19] 92%

COc1cc(OC)cc(-c2n/c(=C\c3c(O)[nH]c4ccc(OC)cc34)cc3c2=Nc2ccccc2-3)c1
inactive: [1] 65.8% | [2] 92.4% | [3] 102% | [4] 99.1% | [5] 12.8% | [6] 68.6% | [7] 108% | [8] 52.1% | [9] 75.9% | [10] 86.5% | [14] 79.7% | [15] 73.6% | [16] 98.4% | [17] 108% | [18] 115% | [19] 21.4%
active: [11] 3.54% | [12] -9.91% | [13] 3.25%

CCN(CC)CC(O)Cc1ccc(OC)cc1 (stereo unspecified)
inactive: [1] 108% | [2] 99.5% | [3] 121% | [4] 104% | [5] 117% | [6] 108% | [7] 97.8% | [8] 104% | [9] 100% | [10] 109% | [11] 115% | [12] 101% | [13] 105% | [14] 106% | [15] 114% | [16] 109% | [17] 97.4% | [18] 113% | [19] 116%

COc1cccc(C2(C)Nc3ccccc3-c3nc4ccccc4n32)c1 (stereo unspecified)
inactive: [1] 102% | [2] 102% | [3] 92% | [4] 97.7% | [5] 101% | [6] 93.4% | [7] 103% | [8] 102% | [9] 101% | [11] 112% | [12] 100% | [20] 108% | [13] 101% | [14] 111% | [15] 110% | [16] 94.6% | [17] 105% | [18] 110% | [19] 102%

CCc1ccc(-c2nnc(COc3ccc(-c4nc5ccc(C)cc5[nH]4)cc3OC)o2)cc1
inactive: [1] 57.2% | [2] 48.6% | [3] 87.2% | [4] 32.6% | [5] 63.5% | [6] 74.1% | [7] 71.3% | [8] 61.6% | [9] 21% | [11] 48.5% | [12] 33.1% | [14] 24.4% | [15] 55.6% | [16] 20% | [18] 95.7% | [19] 49.5%
active: [20] 9.91% | [13] 9.26% | [17] -28.2%

O=C(NCCc1nccs1)c1cnc2c(S)cccc2c1
inactive: [1] 34.2% | [2] 46.1% | [3] 29.7% | [4] 29.3% | [6] 54.5% | [8] 12.6% | [9] 47% | [11] 22.9% | [20] 40.1% | [13] 13.6% | [15] 37.7% | [16] 38.8% | [17] 22.8% | [18] 17.7% | [19] 10.7%
active: [5] 0.683% | [7] -65.7% | [12] 4.3% | [14] 9.59%

CCOC(=S)Sc1ccc([N+](=O)[O-])cc1[N+](=O)[O-]
inactive: [1] 97.3% | [2] 88.8% | [3] 93.3% | [4] 94% | [5] 106% | [6] 48.6% | [8] 83.2% | [9] 102% | [11] 95.5% | [20] 84.1% | [13] 88.4% | [14] 108% | [15] 104% | [16] 99.2% | [17] 26.2% | [18] 79.2% | [19] 36.2%
active: [7] -1.29% | [12] 7.81%

CCCc1ccnc(NS(=O)(=O)c2ccc(N)cc2)n1
inactive: [1] 62.8% | [2] 79.2% | [3] 103% | [4] 105% | [5] 95.4% | [6] 93.1% | [7] 56.6% | [8] 79.3% | [9] 90.3% | [11] 117% | [12] 54.7% | [20] 67.1% | [13] 81.9% | [14] 102% | [15] 95.6% | [16] 95.9% | [17] 71.8% | [18] 43.4% | [19] 95.8%

CNC(=O)c1cc(Oc2ccc(NC(=O)Nc3ccc(Cl)c(OC4CCCCC4)c3)c(F)c2)ccn1
active: [7] 9.84%
inactive: [1] 21.4% | [2] 48.4% | [3] 75.8% | [4] 70.5% | [5] 37.9% | [6] 36% | [8] 26.6% | [9] 90.4% | [11] 65.6% | [12] 17.1% | [20] 69% | [13] 68.7% | [14] 79.4% | [15] 61% | [16] 20.5% | [17] 59.9% | [18] 23.3% | [19] 40%

CCCCCCCCCCCCCCCCCBr
inactive: [1] 106% | [2] 94.9% | [3] 94.6% | [4] 104% | [5] 106% | [6] 98.8% | [7] 98.4% | [8] 108% | [9] 104% | [11] 113% | [12] 97.4% | [20] 108% | [13] 112% | [14] 109% | [15] 109% | [16] 97% | [17] 99.5% | [18] 102%

CC(=O)[C@H]1CC[C@H]2[C@@H]3CC[C@@H]4CC=C(C=O)C[C@]4(C)[C@H]3CC[C@]12C
inactive: [1] 92.7% | [2] 99.4% | [3] 97.6% | [4] 122% | [5] 103% | [6] 68.1% | [7] 82.5% | [8] 92.4% | [9] 93.2% | [11] 98.7% | [12] 81.9% | [20] 96.2% | [13] 94.3% | [14] 112% | [15] 92.4% | [16] 93.2% | [17] 92.4% | [18] 96.2% | [19] 89.2%

C/C(=N/NC(=O)c1sc(=S)n(C)c1N)c1cc2cc(Cl)ccc2o1
active: [8] 8.04% | [18] 5.89%
inactive: [1] 97.9% | [2] 102% | [3] 88.1% | [4] 96.5% | [5] 89% | [6] 114% | [7] 88.6% | [9] 106% | [11] 87.2% | [12] 72.8% | [20] 113% | [13] 68.9% | [15] 80.2% | [16] 109% | [17] 99.2% | [19] 91.7%

COc1ccc(-c2oncc2-c2cc(OC)c3c(c2)OCO3)cc1
active: [6] -3.69% | [7] 3.28% | [17] -16%
inactive: [1] 47.7% | [2] 77.5% | [3] 39% | [4] 33.2% | [5] 11.5% | [8] 27.7% | [9] 36.6% | [11] 34.2% | [12] 13.8% | [20] 52.4% | [13] 54.1% | [14] 17.4% | [15] 50.2% | [16] 12.3% | [18] 45.1% | [19] 13.1%

O=C(/C=C/c1ccc(Cl)cc1)c1ccc(Br)cc1
inactive: [1] 94.6% | [2] 108% | [3] 91.2% | [4] 97.2% | [5] 109% | [6] 111% | [7] 82.6% | [8] 102% | [9] 81.1% | [11] 101% | [12] 97.5% | [20] 102% | [13] 102% | [14] 114% | [15] 102% | [16] 95.9% | [17] 94% | [18] 106% | [19] 100%

Source: PubChem BioAssay (NCI)
